Measured values reported in paper PMC7826789 (International Journal of Molecular Sciences, 2021).

How the values were obtained:
Conditions in all cases: Compound Concentration (nM):1000
LRRK2 = test system: LRRK2
LTK = test system: LTK
LYN = test system: LYN
LZK = test system: T1, LZK
T1 construct: gene MAP3K13

MAK = test system: MAK
MAP3K15 = test system: MAP3K15
MAP3K1 = test system: MAP3K1
MAP3K2 = test system: MAP3K2
MAP3K3 = test system: MAP3K3
MAP3K4 = test system: MAP3K4
MAP4K2 = test system: MAP4K2
MAP4K3 = test system: MAP4K3
MAP4K4 = test system: MAP4K4
MAP4K5 = test system: MAP4K5
MAPKAPK2 = test system: MAPKAPK2
MAPKAPK5 = test system: MAPKAPK5
MARK1 = test system: MARK1
MARK2 = test system: MARK2
MARK3 = test system: MARK3
MARK4 = test system: MARK4
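Note: KINOMEscan scanMAX binding as percent activity remaining versus control; lower means stronger binding.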

SMILES	Percent Control (LRRK2)	Percent Control (LTK)	Percent Control (LYN)	Percent Control (LZK)	Percent Control (MAK)	Percent Control (MAP3K15)	Percent Control (MAP3K1)	Percent Control (MAP3K2)	Percent Control (MAP3K3)	Percent Control (MAP3K4)	Percent Control (MAP4K2)	Percent Control (MAP4K3)	Percent Control (MAP4K4)	Percent Control (MAP4K5)	Percent Control (MAPKAPK2)	Percent Control (MAPKAPK5)	Percent Control (MARK1)	Percent Control (MARK2)	Percent Control (MARK3)	Percent Control (MARK4)
CC1=C(C(=O)Nc2ccc3[nH]ncc3c2)C(c2ccc(Cl)c(Cl)c2)CC(=O)N1 (stereo not shown) [GSK299115A]	96%	84%	100%	79%	100%	84%	76%	85%	85%	100%	79%	79%	73%	75%	96%	100%	100%	100%	78%	100%
C[C@@H](Oc1cc(-n2cnc3ccc(OC4CCN(C)CC4)cc32)sc1C(N)=O)c1ccccc1Cl [GSK579289A]	77%	24%	93%	78%	100%	95%	41%	83%	65%	67%	24%	93%	49%	36%	100%	100%	85%	77%	80%	89%
CCS(=O)(=O)c1ccc(OC)c(Nc2ncc(-c3cccc(OC)c3)o2)c1 [GW580509X]	100%	100%	53%	100%	100%	100%	68%	100%	100%	100%	89%	100%	100%	100%	96%	100%	100%	100%	100%	99%
Cl.c1ccc(Cc2nc3ccc(Nc4ncnc5ccccc45)cc3[nH]2)cc1 [GR269666A]	100%	100%	93%	100%	100%	100%	100%	100%	100%	100%	92%	100%	100%	100%	76%	100%	100%	100%	97%	96%
COC(=O)Nc1nc2ccc(Oc3ccc(NC(=O)Nc4cc(C(F)(F)F)ccc4F)cc3)cc2s1.Cl [GW693917A]	39%	18%	19%	78%	100%	100%	53%	92%	79%	80%	78%	100%	57%	71%	94%	78%	100%	78%	73%	99%
CCc1ccc(Oc2nccc(-c3c(-c4ccc(F)cc4)ncn3C3CCNCC3)n2)cc1 [SB-242719]	100%	95%	100%	95%	100%	91%	67%	98%	66%	93%	40%	87%	69%	53%	91%	96%	69%	77%	61%	100%
O=C(Nc1n[nH]c2nc(-c3ccc(O)cc3)c(Br)cc12)C1CC1 [SB-725317]	89%	60%	100%	100%	39%	94%	60%	84%	97%	100%	38%	100%	84%	100%	100%	100%	95%	100%	100%	100%
CC(C)COC(=O)c1ccc2c(c1)/C(=C/Nc1ccc(S(N)(=O)=O)cc1)C(=O)N2 [GW416981X]	56%	100%	100%	100%	100%	100%	67%	66%	90%	100%	76%	95%	86%	87%	100%	100%	100%	73%	93%	81%
Cl.O=C(Nc1ccc(Oc2ccc3[nH]c(NC(=O)c4ccco4)nc3c2)cc1)Nc1cc(C(F)(F)F)ccc1F [GW683134A]	28%	6.2%	29%	100%	100%	90%	53%	100%	85%	86%	85%	83%	95%	84%	94%	100%	100%	100%	82%	100%
CCS(=O)(=O)c1ccc(OC)c(Nc2ncc(-c3cccc(F)c3)o2)c1 [GW621970X]	90%	100%	36%	100%	100%	95%	80%	100%	100%	100%	91%	100%	100%	100%	92%	94%	96%	100%	100%	92%
COc1cc(C=NNc2ncnc3c2cnn3-c2ccccc2)ccc1O [GW513184X]	100%	100%	74%	98%	78%	100%	100%	99%	73%	100%	89%	100%	66%	94%	100%	97%	97%	90%	100%	93%
CN(C)CCNC(=O)Nc1ccc(N(C)c2ccnc(Nc3ccc(CS(C)(=O)=O)cc3)n2)cc1.Cl [GW830900A]	83%	100%	100%	75%	100%	100%	82%	69%	84%	99%	80%	69%	66%	77%	100%	93%	84%	67%	55%	100%
C/C(Nc1ccc(S(N)(=O)=O)cc1)=C1/C(=O)Nc2ccccc21 [GW335962X]	55%	78%	87%	97%	98%	93%	62%	53%	55%	100%	49%	67%	89%	100%	100%	100%	83%	72%	96%	87%
COc1cc2ncnc(Nc3ccc4c(cnn4Cc4ccccc4)c3)c2cc1OC.Cl [GW282449A]	100%	46%	46%	100%	100%	98%	84%	100%	100%	100%	93%	95%	100%	88%	72%	88%	100%	100%	100%	100%
COc1cc(/C=N/Nc2ncnc3[nH]ncc23)ccc1O [GW578748X]	54%	100%	86%	100%	100%	96%	49%	67%	85%	93%	43%	100%	100%	100%	100%	100%	79%	100%	99%	60%
NS(=O)(=O)c1ccc(N/N=C2\C(=O)Nc3ccc(-c4cnco4)cc32)cc1 [GW276655]	44%	100%	100%	62%	100%	75%	100%	79%	74%	82%	80%	85%	62%	84%	100%	100%	44%	85%	100%	68%
COc1cccc(-c2c[nH]c3c(N/N=C/c4ccncc4)ncnc23)c1 [GW814408X]	100%	98%	50%	93%	100%	100%	92%	65%	57%	100%	78%	93%	65%	68%	100%	100%	89%	100%	100%	99%
COc1cc(N2CCN(C(C)C)CC2)ccc1Nc1nc(Nc2ccc(F)cc2C(=O)NC[C@@H](O)CO)c2cc[nH]c2n1 [GSK1392956A]	12%	66%	92%	100%	100%	93%	86%	100%	88%	94%	91%	100%	94%	96%	85%	94%	90%	59%	86%	100%
Cc1cc(O)cc(C)c1/C=C/c1cncc(C(N)=O)c1 [GW435821X]	81%	100%	38%	100%	100%	100%	65%	79%	59%	100%	56%	81%	100%	100%	100%	100%	100%	100%	91%	78%
CCn1c(-c2nonc2N)nc2c(C#CC(C)(C)O)nc(OCCNC)cc21.Cl [GSK949675]	100%	100%	100%	91%	100%	100%	100%	6.9%	28%	100%	84%	100%	95%	57%	100%	100%	100%	90%	100%	100%
